Assay results published in PubChem BioAssay (NCI).
Compounds without any hit were thinned out: in the full panel of roughly 83,000, 20% have a hit.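 Step 1: grow cells in 96-well plates. Step 2: add test compound at a single concentration. Step 3: incubate 48 h. Step 4: record percent growth.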 The source made the active and inactive calls. Rule for the calls: active = growth percent below 10; inactive = the rest.

Assays:
Assay in all cases: NCI-60 one-dose screen, 48 h (100 = growth as untreated, 0 = no growth, -100 = all killed)
[1] = test system: SR leukemia; conditions: 10 µM unless noted
[2] = test system: OVCAR-8 ovarian; conditions: 10 µM unless noted
[3] = test system: OVCAR-5 ovarian; conditions: 10 µM unless noted
[4] = test system: OVCAR-4 ovarian; conditions: 10 µM unless noted
[5] = test system: SK-OV-3 ovarian; conditions: 10 µM unless noted
[6] = test system: IGROV1 ovarian; conditions: 10 µM unless noted
[7] = test system: OVCAR-3 ovarian; conditions: 10 µM unless noted
[8] = test system: NCI/ADR-RES ovarian; conditions: 10 µM unless noted
[9] = test system: T-47D breast; conditions: 10 µM unless noted
[10] = test system: BT-549 breast; conditions: 10 µM unless noted
[11] = test system: MDA-MB-435 melanoma; conditions: 10 µM unless noted
[12] = test system: SW-620 colon; conditions: 10 µM unless noted
[13] = test system: MCF7 breast; conditions: 10 µM unless noted
[14] = test system: HCT-116 colon; conditions: 10 µM unless noted
[15] = test system: HCC-2998 colon; conditions: 10 µM unless noted
[16] = test system: KM12 colon; conditions: 10 µM unless noted
[17] = test system: RPMI-8226 leukemia; conditions: 10 µM unless noted
[18] = test system: HS 578T breast; conditions: 10 µM

Measured: growth

CN1CCN(Cc2ccc(NC(=O)c3cccc(C#Cc4cnc(N)c5ncccc45)c3F)cc2C(F)(F)F)CC1
active: [1] -3.15% | [2] -49.3% | [3] -5.62% | [11] -82.7% | [12] -49.9% | [13] -65.1% | [14] -67.5% | [16] 1.2%
inactive: [4] 49.6% | [5] 22.3% | [6] 24.5% | [7] 73.2% | [8] 61.3% | [9] 79.9% | [10] 62% | [15] 67.3%

CCOc1cccc(/C=N/NC(=O)Cc2ccc(Nc3ccnc(C(F)(F)F)c3)cc2)c1O
active: [17] 4.35% | [13] 5.26%
inactive: [2] 16.7% | [3] 19.6% | [4] 22% | [5] 20% | [6] 11.3% | [7] 39.7% | [18] 76.4% | [8] 48% | [9] 15.7% | [10] 40.7% | [11] 40.3% | [12] 21.5% | [14] 20.9% | [15] 37.4% | [16] 30.1%

Clc1ncnc2scc(C3COc4ccccc4O3)c12 (configuration not stated)
inactive: [17] 95.7% | [2] 92.8% | [3] 94.4% | [4] 92.8% | [5] 115% | [6] 121% | [7] 106% | [18] 92.3% | [8] 109% | [9] 78.2% | [10] 70% | [11] 97.5% | [12] 93.3% | [13] 76.7% | [14] 86.2% | [15] 87.7% | [16] 104%

CC(C)COC(=O)NC(C)(C)C
inactive: [1] 91.5% | [2] 103% | [3] 97.9% | [4] 106% | [5] 103% | [6] 107% | [7] 105% | [8] 106% | [9] 99.6% | [10] 102% | [11] 107% | [12] 99.4% | [13] 90.8% | [14] 105% | [15] 97% | [16] 113%

Cc1nc2c(-c3cnc(N)nc3)nc(N3CCOCC3)nc2n1C(C)C
inactive: [7] 10% | [12] 11.3%
active: [1] 7% | [3] 7.67% | [4] -3.01% | [5] -39.7% | [6] -24.7% | [8] -5.49% | [9] -18% | [11] 4.17% | [13] 9.9% | [16] 5.78%

O=C(CSc1ccc(Cl)cc1)Nc1ccc(-c2nc3ccccc3s2)c(Cl)c1
inactive: [17] 38.5% | [2] 50.8% | [3] 99.1% | [4] 57.6% | [5] 94.7% | [6] 69.4% | [18] 79.1% | [8] 62% | [9] 34.4% | [10] 95.2% | [11] 77.9% | [12] 65.9% | [13] 47.7% | [14] 19.7% | [15] 81.1% | [16] 23%
active: [7] -10.9%

N=c1n(Cc2ccccc2)c(N)cc(=O)n1Cc1ccccc1
inactive: [2] 20% | [3] 68.8% | [4] 34.1% | [5] 21.4% | [6] 37.9% | [8] 10.6% | [9] 26.7% | [11] 37.2% | [12] 20.7% | [13] 23.4% | [15] 67.4% | [16] 39.2%
active: [1] 1.6% | [7] 0.156% | [18] -1.73% | [14] 8.12%

CCOC(=O)C1=C(C)NC(SCc2nnc(-c3ccc(Cl)cc3)o2)=NC1c1ccc(Cl)cc1 (configuration not stated)
inactive: [1] 42.9% | [2] 74.8% | [3] 89.6% | [4] 70% | [5] 82.6% | [6] 62.3% | [7] 70.8% | [18] 83.7% | [8] 69.9% | [9] 49.9% | [11] 69.6% | [12] 85.9% | [13] 49% | [14] 46.2% | [15] 79.9% | [16] 69.8%

CC(=O)O[C@H]1[C@H](CC#CC#CC[C@@H]2C[C@]3(C)[C@H]4CC=C5[C@H]6[C@@H](C)[C@H](C)CC[C@]6(C(=O)NCCN(CCN)CCN)CC[C@@]5(C)[C@]4(C)CC[C@H]3C(C)(C)[C@H]2OC(C)=O)C[C@]2(C)[C@H]3CC=C4[C@H]5[C@@H](C)[C@H](C)CC[C@]5(C(=O)NCCN(CCN)CCN)CC[C@@]4(C)[C@]3(C)CC[C@H]2C1(C)C
active: [2] 3.13% | [13] -0.0516%
inactive: [1] 53.9% | [3] 54.6% | [4] 97.4% | [5] 89.2% | [6] 62.3% | [7] 89% | [18] 70.6% | [8] 49.2% | [10] 99.9% | [11] 64.7% | [12] 64% | [14] 75.5% | [15] 72.3% | [16] 86.1%

CN(C)c1ccc(N2Cc3ccccc3OC3=C2C(=O)c2c(O)ccc(O)c2C3=O)cn1
active: [17] -17.2% | [2] -12.1% | [3] -50.6% | [4] -98.2% | [5] -7.84% | [6] -63.3% | [7] -95.8% | [8] 3.51% | [9] -47.9% | [10] -71.2% | [11] -21.3% | [12] -58.3% | [13] -55% | [14] -86.8% | [15] -75.2% | [16] -41.9%
inactive: [18] 44.7%

O=c1[nH]c2cc(Cl)c(Cl)cc2o1
inactive: [1] 126% | [3] 113% | [4] 106% | [5] 107% | [6] 138% | [7] 102% | [18] 100% | [8] 116% | [9] 121% | [10] 132% | [11] 103% | [12] 98.9% | [13] 105% | [15] 117% | [16] 111%

Cc1nc2ccc(Nc3nc(Cl)nc(N4CCOCC4)n3)cc2n1Cc1ccccc1
inactive: [1] 18.5% | [2] 44% | [3] 104% | [4] 126% | [5] 93.7% | [7] 98.4% | [18] 81.4% | [9] 40.6% | [10] 83.7% | [11] 110% | [12] 70.4% | [13] 64.7% | [14] 81.2% | [16] 95.8%
active: [6] -1.16% | [15] 0.667%

Cc1c(C)c(C)c([N+](=O)[O-])c([N+](=O)[O-])c1C
inactive: [1] 99.8% | [3] 84.5% | [5] 111% | [6] 122% | [7] 98.5% | [18] 96.5% | [8] 99.4% | [10] 101% | [11] 88.6% | [12] 106% | [13] 97% | [14] 109% | [15] 103% | [16] 98.1%

Cc1ccccc1N1C(c2ccccc2)=NNC12C=CC(=O)c1c(O)cccc12 (configuration not stated)
active: [11] -89.5%
inactive: [1] 97% | [2] 60.1% | [3] 83.8% | [4] 61.3% | [5] 74.4% | [6] 93.2% | [7] 60.5% | [8] 72.5% | [9] 87.7% | [10] 77% | [12] 98.6% | [13] 73.5% | [14] 66.5% | [15] 90.3% | [16] 77.6%

CCN(CC)c1ccc(C(=N)c2ccc(N(C)C)cc2)cc1
inactive: [2] 11.9% | [3] 16.8% | [4] 21.4% | [5] 14.4% | [10] 28.9% | [15] 15.4%
active: [17] 6.17% | [6] 4.79% | [7] -12.6% | [18] -31% | [8] -31.1% | [9] -13.6% | [11] 2% | [12] -18.6% | [13] 2.36% | [14] 1.67% | [16] -8.02%

C=CCn1c(SCC(=O)Nc2ccc(/C(C)=N\O)cc2)nnc1-c1cc(-c2ccccc2)nc2ccccc12
inactive: [17] 47.1% | [2] 53.5% | [3] 85.8% | [4] 75% | [5] 79.6% | [7] 58.3% | [18] 85.8% | [8] 52.8% | [9] 15.2% | [10] 54% | [11] 56.1% | [12] 51.9% | [13] 21% | [14] 44% | [15] 62.1% | [16] 44.8%
active: [6] 0.364%

Clc1ccc2c(c1)-c1ccccc1C1=NCCN12
active: [1] 8.25%
inactive: [3] 41.2% | [4] 44.4% | [5] 36.9% | [6] 24.3% | [7] 41.1% | [18] 58.4% | [8] 26.3% | [9] 29.6% | [10] 71.5% | [11] 29.4% | [12] 22.5% | [13] 10.6% | [14] 21% | [15] 40.7% | [16] 33.3%

Fc1cc(-c2nnc3sc(-c4ccc(Cl)cc4)nn23)c(Cl)cc1Cl
inactive: [1] 61.1% | [2] 100% | [3] 101% | [4] 92.5% | [5] 107% | [6] 100% | [18] 66.1% | [8] 104% | [9] 87% | [10] 106% | [12] 96.5% | [13] 86.7% | [14] 94.6% | [15] 106% | [16] 95.6%

CCCNC(=S)N/N=C(\C)c1ccccn1
active: [6] 9.27% | [13] 6.77% | [14] 4.71%
inactive: [1] 10% | [2] 25.2% | [3] 49.3% | [4] 14.8% | [5] 29.3% | [7] 41.4% | [18] 32.9% | [8] 11.5% | [10] 32.4% | [11] 49% | [12] 33.4% | [15] 44.2% | [16] 32%
